The record followed here is PubChem BioAssay (Tox21).

Values joined by “and” are separate entries in the source; they are usually repeats but may differ in a detail not shown here. Equal entries are not always repeated. Inconclusive results are not listed. Active and inactive are the calls of the source. Unless noted, calls follow the shape of the dose curve; as a rule, active = well fitted curve in the direction sought with a large enough effect in the repeat runs; inconclusive = weak or mixed curves; inactive = no such curve, though single readings can be large; an effect the other way counts as inactive or inconclusive.

The nature of experiment [1]: qHTS assay to identify small molecule antagonists of the peroxisome proliferator-activated receptor gamma (PPARg) signaling pathway - cell viability counter screen (AID 743194). Also: nearly all actives have a fitted effect of over 55% in size. Also: potency is read from the fitted curve at half-maximal effect. In outline: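 PPARg-UAS-bla HEK293H cells were plated, rested 5 h at 37 C, then treated with compounds plus rosiglitazone (50 nM final) for 17 h at 37 C; viability was then read by CellTiter-Glo luminescence after 30 min at room temperature.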
On the technique in general: In qHTS, concentration-response curves come from the screen itself.

The nature of experiment [2]: qHTS assay for small molecule agonists of the antioxidant response element (ARE) signaling pathway - cell viability counter screen (AID 743203; calls by dose curve; also: nearly all actives have a fitted effect of over 55% in size; also: potency is read from the fitted curve at half-maximal effect). In outline: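 ARE-bla HepG2 cells were plated, rested 5 h at 37C/5% CO2, then exposed to compounds in DMSO for 16 h. Viability was read as CellTiter-Glo luminescence after 30 min at room temperature, in the same wells as the ARE screen.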

The nature of experiment [3]: qHTS assay for small molecule activators of the heat shock response signaling pathway - cell viability counter screen (AID 743209). Also: nearly all actives have a fitted effect of over 50% in size. Also: potency is read from the fitted curve at half-maximal effect. In outline: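 HSE-bla HeLa cells plated overnight, then exposed to Tox21 compounds (23 nL in DMSO) for 5 h at 37 C. After the bla reporter read, CellTiter-Glo was added in the same wells and luminescence read after 30 min at room temperature.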

Experiment [4] can be described thus: qHTS assay to identify small molecule agonists of the peroxisome proliferator-activated receptor delta (PPARd) signaling pathway - cell viability counter screen (AID 743211). Also: nearly all actives have a fitted effect of over 55% in size. Also: potency is read from the fitted curve at half-maximal effect. In a few lines: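 Read-out: CellTiter-Glo luminescence, 30 min RT, measured in the same wells as the beta-lactamase reporter. Cells: GeneBLAzer PPAR delta UAS-bla HEK293H, 3000 cells/well, compound exposure 17 h at 37C.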

A short description of experiment [5]: qHTS assay to identify small molecule antagonists of the peroxisome proliferator-activated receptor delta (PPARd) signaling pathway - cell viability counter screen (AID 743213). Also: nearly all actives have a fitted effect of over 50% in size. Also: potency is read from the fitted curve at half-maximal effect. In outline: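 HEK293H cells with the PPARd UAS-bla reporter, co-treated 17 h at 37 C with compounds and L165041 (300 nM final), were lysed with CellTiter-Glo. Luminescence indicated viable cell content.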

In experiment [6] the target is Bile acid receptor (Homo sapiens) (UniProt Q96RI1). Kind of experiment: qHTS assay to identify small molecule agonists of the farnesoid-X-receptor (FXR) signaling pathway (AID 743220; active = well fitted activation curve with a large enough effect in the signal ratio in the repeat runs, not every such curve was filed as active; the % refers to the signal ratio). In a few lines: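 Beta-lactamase reporter under UAS control in GeneBLAzer FXR HEK 293T cells (5000/well) measured with LiveBLAzer FRET substrate after 2 h at room temperature. Compound exposure lasted 16 h at 37C.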
Sequence of Bile acid receptor (Homo sapiens) (Q96RI1 whole entry, looked up): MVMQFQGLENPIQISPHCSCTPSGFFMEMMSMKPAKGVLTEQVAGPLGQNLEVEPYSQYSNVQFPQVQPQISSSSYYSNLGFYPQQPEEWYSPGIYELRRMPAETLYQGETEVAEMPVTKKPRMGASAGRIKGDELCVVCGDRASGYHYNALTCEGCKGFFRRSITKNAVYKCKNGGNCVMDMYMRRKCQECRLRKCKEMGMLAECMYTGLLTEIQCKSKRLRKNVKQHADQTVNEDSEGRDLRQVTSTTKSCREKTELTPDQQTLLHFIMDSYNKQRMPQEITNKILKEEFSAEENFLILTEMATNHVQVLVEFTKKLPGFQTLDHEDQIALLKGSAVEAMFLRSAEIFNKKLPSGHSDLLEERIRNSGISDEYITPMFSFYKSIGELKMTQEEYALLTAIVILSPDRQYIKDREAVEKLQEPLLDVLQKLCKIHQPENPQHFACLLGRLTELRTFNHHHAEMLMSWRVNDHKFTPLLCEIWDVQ

A short description of experiment [7]: qHTS assay to identify small molecule antagonists of the farnesoid-X-receptor (FXR) signaling pathway - cell viability counter screen (AID 743221; active = well fitted cell-killing curve with a large enough effect in the repeat runs, not every such curve was filed as active; also: nearly all actives have a fitted effect of over 50% in size). In a few lines: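 HEK 293T FXR-bla cells, 5 h pre-incubation; compound + CDCA 50 uM final, 16 h, 37 C; beta-lactamase FRET read first, then CellTiter-Glo luminescence, 30 min RT.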
Experiment [8] has as its target Aryl hydrocarbon receptor (Homo sapiens) (UniProt P35869). Put plainly: qHTS assay to identify small molecule that activate the aryl hydrocarbon receptor (AhR) signaling pathway (AID 743085). Also: nearly all actives have a fitted effect of over 15% in size. Also: potency is read from the fitted curve at half-maximal effect.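 As to activation: HG2L7.5c1 human HepG2 liver cells with stably integrated DRE-driven firefly reporter; series mostly up to about 70 µM.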 In outline:
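Luminescence read-out: ONE-Glo reagent, 30 min at room temperature, in HG2L7.5c1 HepG2 reporter cells treated 24 h at 37C. Viability was measured beforehand by CellTiter-Fluor fluorescence after 30 min at 37C.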

Experiment [9] can be described thus: qHTS assay to identify small molecule that activate the aryl hydrocarbon receptor (AhR) signaling pathway - cell viability counter screen (AID 743086).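 Also: HepG2 liver cells carrying the AhR DRE luciferase reporter; series mostly up to about 70 µM; nearly all actives have a fitted effect of over 45% in size.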 In a few lines: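 HepG2-AhR-luc (HG2L7.5c1) cells, 4000/well, were preincubated 5 h at 37C, exposed to compound in qHTS format for 24 hr at 37C, then given CellTiter-Fluor for 30 min; viability was read as fluorescence in the reporter wells.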

The nature of experiment [10]: qHTS assay for small molecule agonists of the antioxidant response element (ARE) signaling pathway (AID 743202; active = well fitted activation curve with a large enough effect in the signal ratio in the repeat runs, not every such curve was filed as active; the % refers to the signal ratio; also: potency is read from the fitted curve at half-maximal effect). In outline: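 Compounds delivered in DMSO to ARE-bla HepG2 cells (2,000 cells/well, pre-incubated 5 h) and left 16 h at 37 C. LiveBLAzer B/G FRET substrate then added for 2 h at RT before fluorescence reading.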
Experiment [11] can be described thus: qHTS assay for small molecule activators of the heat shock response signaling pathway (AID 743210; active = well fitted activation curve with a large enough effect in the signal ratio in the repeat runs, with a control signal flat, not every such curve was filed as active; the % refers to the signal ratio;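 also: HeLa cells with beta-lactamase reporter driven by heat shock elements; series mostly up to about 63 µM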). In outline: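 Reporter gene assay: HeLa cells stably bearing an HSE-bla construct, compound treatment 5 h at 37 C, LiveBLAzer substrate 2.5 h at RT, fluorescence intensity.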
Experiment [12] concerns the target Peroxisome proliferator-activated receptor delta (Homo sapiens) (UniProt Q03181). Kind of experiment: qHTS assay to identify small molecule antagonists of the peroxisome proliferator-activated receptor delta (PPARd) signaling pathway (AID 743215; active = well fitted inhibition curve with a large enough effect in the signal ratio in the repeat runs, not every such curve was filed as active; the % refers to the signal ratio;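 also: cells stimulated with agonist L165041 at 300 nM final during compound exposure; series mostly up to about 62 µM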). In outline: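 PPARd-bla HEK293H cells (UAS-bla reporter) preincubated 5 h, then given compound plus 300 nM final L165041 agonist for 17 h at 37 C. Beta-lactamase activity read by LiveBLAzer B/G FRET substrate fluorescence after 2 h at room temperature.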

The target in experiment [13] is Bile acid receptor (Homo sapiens) (UniProt Q96RI1). Put plainly: qHTS assay to identify small molecule antagonists of the farnesoid-X-receptor (FXR) signaling pathway (AID 743217; active = well fitted inhibition curve with a large enough effect in the signal ratio in the repeat runs, not every such curve was filed as active; the % refers to the signal ratio; also: potency is read from the fitted curve at half-maximal effect). In outline: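 FXR-UAS-bla HEK 293T cells (beta-lactamase reporter) given compound plus chenodeoxycholic acid (50 uM final), 16 h at 37C. LiveBLAzer B/G FRET substrate added for 2 h at room temperature; fluorescence read.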

The target in experiment [14] is Vitamin D3 receptor (Homo sapiens) (UniProt P11473). Kind of experiment: qHTS assay to identify small molecule agonists of the vitamin D receptor (VDR) signaling pathway (AID 743222; calls by dose curve). In outline:
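VDR-bla cells plated 4 h at 37 C, then exposed to compounds for 16 h at 37 C. Beta-lactamase reporter activity measured by fluorescence after 2 h room-temperature loading with LiveBLAzer B/G FRET substrate.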

For experiment [15] the target is unchanged. Put plainly: qHTS assay to identify small molecule antagonists of the vitamin D receptor (VDR) signaling pathway (AID 743223; active = well fitted inhibition curve with a large enough effect in the signal ratio in the repeat runs, not every such curve was filed as active; the % refers to the signal ratio; also: potency is read from the fitted curve at half-maximal effect). In outline: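 Beta-lactamase reporter read-out: FRET substrate fluorescence after 2 h at room temperature, following 16 h exposure of VDR-bla cells to test compound plus 3 nM (final) 1alpha,25-dihydroxyvitamin D3 agonist at 37C.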

Experiment [16] deals with Peroxisome proliferator-activated receptor gamma (Homo sapiens) (UniProt P37231). Kind of experiment: qHTS assay to identify small molecule agonists of the peroxisome proliferator-activated receptor gamma (PPARg) signaling pathway (AID 743094; active = well fitted activation curve with a large enough effect in the signal ratio in the repeat runs, not every such curve was filed as active; the % refers to the signal ratio). In a few lines:
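GeneBLAzer PPARg UAS-bla HEK293H cells were plated, rested 5 h, then exposed to compounds for 17 h at 37C. Beta-lactamase activity was read by LiveBLAzer B/G FRET substrate fluorescence after 1 h at room temperature.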

The target in experiment [17] is Peroxisome proliferator-activated receptor delta (Homo sapiens) (UniProt Q03181). Kind of experiment: qHTS assay to identify small molecule agonists of the peroxisome proliferator-activated receptor delta (PPARd) signaling pathway (AID 743212; calls by dose curve). In a few lines: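 A PPARd-bla HEK293H line with beta-lactamase under an Upstream Activator Sequence is treated with compounds at 37 C. Substrate loading for 2 h at room temperature precedes the fluorescence measurement.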
Sequence of Peroxisome proliferator-activated receptor delta (Homo sapiens) (Q03181 whole entry, looked up): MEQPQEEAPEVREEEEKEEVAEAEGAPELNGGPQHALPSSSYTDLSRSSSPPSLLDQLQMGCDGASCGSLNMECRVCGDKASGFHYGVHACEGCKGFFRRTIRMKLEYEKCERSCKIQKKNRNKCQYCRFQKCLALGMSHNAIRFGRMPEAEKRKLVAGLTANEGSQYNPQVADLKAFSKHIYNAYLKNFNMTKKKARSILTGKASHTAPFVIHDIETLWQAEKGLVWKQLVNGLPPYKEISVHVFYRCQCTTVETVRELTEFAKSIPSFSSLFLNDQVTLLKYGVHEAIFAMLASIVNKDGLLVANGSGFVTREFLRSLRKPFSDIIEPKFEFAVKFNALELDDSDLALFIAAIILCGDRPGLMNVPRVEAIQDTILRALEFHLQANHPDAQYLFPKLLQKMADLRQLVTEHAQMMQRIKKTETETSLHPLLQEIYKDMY

In experiment [18] the target is Peroxisome proliferator-activated receptor gamma (Homo sapiens) (UniProt P37231). Put plainly: qHTS assay to identify small molecule antagonists of the peroxisome proliferator-activated receptor gamma (PPARg) signaling pathway (AID 743191; calls by dose curve; also: nearly all actives have a fitted effect of over 30% in size; also: potency is read from the fitted curve at half-maximal effect). In outline: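 GeneBLAzer PPARg UAS-bla HEK293H cells carrying a UAS-driven beta-lactamase reporter were plated at 3000 cells/well, preincubated 5 h at 37C, then given compound for 17 h at 37C; LiveBLAzer B/G FRET substrate was read after 1 h at room temperature.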
Sequence of Peroxisome proliferator-activated receptor gamma (Homo sapiens) (P37231 whole entry, looked up): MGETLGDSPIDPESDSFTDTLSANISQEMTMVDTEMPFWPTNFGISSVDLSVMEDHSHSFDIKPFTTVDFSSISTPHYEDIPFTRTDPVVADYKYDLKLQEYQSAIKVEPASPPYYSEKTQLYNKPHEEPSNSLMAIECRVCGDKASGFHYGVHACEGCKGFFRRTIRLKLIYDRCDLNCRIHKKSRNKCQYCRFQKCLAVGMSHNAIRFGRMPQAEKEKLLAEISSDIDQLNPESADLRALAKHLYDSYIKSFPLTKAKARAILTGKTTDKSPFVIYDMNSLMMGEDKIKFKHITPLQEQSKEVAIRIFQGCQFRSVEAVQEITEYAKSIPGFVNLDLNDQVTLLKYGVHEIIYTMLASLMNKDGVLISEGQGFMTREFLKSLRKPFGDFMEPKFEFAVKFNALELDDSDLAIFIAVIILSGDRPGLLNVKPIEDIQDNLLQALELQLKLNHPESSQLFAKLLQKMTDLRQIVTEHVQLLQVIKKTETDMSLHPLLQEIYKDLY

Experiment [19] is described as follows: qHTS assay to identify small molecule agonists of the farnesoid-X-receptor (FXR) signaling pathway - cell viability counter screen (AID 743218). Also: nearly all actives have a fitted effect of over 45% in size. Also: potency is read from the fitted curve at half-maximal effect. In a few lines: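 FXR-UAS-bla HEK 293T cells exposed to compounds for 16 h at 37C. Cytotoxicity read in the same wells by CellTiter-Glo luminescence after 30 min at room temperature, following the beta-lactamase FRET read.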

Sequence of Vitamin D3 receptor (Homo sapiens) (P11473 whole entry, looked up): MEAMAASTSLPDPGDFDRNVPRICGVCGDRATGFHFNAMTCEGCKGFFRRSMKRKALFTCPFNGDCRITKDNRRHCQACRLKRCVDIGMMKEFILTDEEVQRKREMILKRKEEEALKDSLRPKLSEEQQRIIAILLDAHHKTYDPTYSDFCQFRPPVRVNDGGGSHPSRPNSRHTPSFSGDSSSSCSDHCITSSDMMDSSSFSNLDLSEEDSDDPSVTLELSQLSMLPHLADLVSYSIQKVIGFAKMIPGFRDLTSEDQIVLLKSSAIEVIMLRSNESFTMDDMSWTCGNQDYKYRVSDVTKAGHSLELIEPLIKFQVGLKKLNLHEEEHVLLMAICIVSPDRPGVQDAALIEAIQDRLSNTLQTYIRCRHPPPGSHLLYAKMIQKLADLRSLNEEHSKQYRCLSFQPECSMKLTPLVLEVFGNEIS
Sequence of Aryl hydrocarbon receptor (Homo sapiens) (P35869 whole entry, looked up): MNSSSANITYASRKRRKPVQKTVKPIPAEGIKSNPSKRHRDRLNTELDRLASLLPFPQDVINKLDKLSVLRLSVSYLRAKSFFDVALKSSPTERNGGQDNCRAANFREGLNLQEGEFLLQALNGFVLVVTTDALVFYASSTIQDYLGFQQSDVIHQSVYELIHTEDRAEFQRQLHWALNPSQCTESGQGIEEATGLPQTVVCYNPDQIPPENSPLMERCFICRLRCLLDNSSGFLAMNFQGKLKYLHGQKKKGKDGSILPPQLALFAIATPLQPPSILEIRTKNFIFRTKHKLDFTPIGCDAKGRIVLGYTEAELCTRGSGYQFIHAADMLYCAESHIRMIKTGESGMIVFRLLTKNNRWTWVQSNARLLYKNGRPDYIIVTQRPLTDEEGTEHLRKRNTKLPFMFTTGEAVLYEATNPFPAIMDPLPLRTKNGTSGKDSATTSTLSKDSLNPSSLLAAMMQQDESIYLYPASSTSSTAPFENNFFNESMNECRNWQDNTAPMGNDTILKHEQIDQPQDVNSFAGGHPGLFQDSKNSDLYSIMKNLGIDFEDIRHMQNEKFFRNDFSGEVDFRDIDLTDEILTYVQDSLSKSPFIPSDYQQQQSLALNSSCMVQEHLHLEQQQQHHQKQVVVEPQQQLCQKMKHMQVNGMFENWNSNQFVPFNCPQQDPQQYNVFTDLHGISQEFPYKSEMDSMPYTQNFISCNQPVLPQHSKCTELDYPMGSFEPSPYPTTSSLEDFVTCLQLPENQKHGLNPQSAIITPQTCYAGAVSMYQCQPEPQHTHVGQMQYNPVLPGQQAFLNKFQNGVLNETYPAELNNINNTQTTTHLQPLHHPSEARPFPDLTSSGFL

On to `Cc1ccc(-n2[nH]c(C)c(N=Nc3cccc(-c4cccc(C(=O)O)c4)c3O)c2=O)cc1C`, for which the Potency is 2.37 µM (active) in experiment [1] and 26.6 µM (active) in [4]. In addition, the Potency result in experiment [2], in experiment [3], in experiment [5], in [6] and in experiment [7] was “inactive” each time.

`CC(CN(C)C)CN1c2ccccc2CCc2ccccc21` (configuration not stated): the Potency result in [8], in experiment [9], in experiment [10], in experiment [2], in experiment [3] and in experiment [11] was “inactive” each time. Besides, the Potency result in experiment [12], in [13], in experiment [6], in experiment [14] and in [15] was “inactive” throughout. The Potency in experiment [4] is 26.6 µM (active); in experiment [5] it was 29.8 µM (active).

On to `CC(C)c1ccc(O)c(C(C)C)c1`, for which the Potency result in [8], in experiment [16], in experiment [1], in experiment [3], in experiment [12] and in experiment [14] was “inactive” in each case. Moreover, in experiment [17], the compound was classed as inactive.

In the case of `COc1ccc(-n2nc(CCC(=O)N(C)O)cc2-c2ccc(Cl)cc2)cc1`, the Potency in [18] is 3.76 µM (active). Further, the Potency entry in [1], in [2], in experiment [3] and in experiment [7] was “inactive” each time. Moreover, the compound was called inactive in experiment [17].

As for `O=C1c2c(O)ccc(O)c2C(=O)c2c(NCCNCCO)ccc(NCCNCCO)c21`, the Potency entry in experiment [8], in experiment [5], in [6] and in experiment [7] was “inactive” in each case. In addition, the Potency is 29.8 µM (active) in experiment [4] and 26.6 µM (active) in experiment [13].

As for `C[n+]1c2cc(N)ccc2cc2ccc(N)cc21` (tested in a mixture with another compound), the Potency is 9.44 µM (active) in [8], 29.8 µM (active) in [3] and 15 µM (active) in experiment [19]. Besides, the Potency result in experiment [2], in experiment [11] and in experiment [7] was “inactive” each time.

With `CN(C)CCOC(c1ccccc1)c1ccccc1` (tested in a mixture with another compound), the Potency entry in experiment [9], in [1], in [10], in [2] and in [3] was “inactive” in each case.

In the case of `CNC(=S)NN`, the Potency entry in experiment [8], in experiment [16], in experiment [18], in experiment [1] and in experiment [19] was “inactive” in each case. Also, the Potency is 24.5 µM (active) in experiment [3], 12.3 µM (active) in experiment [4], 11 µM (active) in experiment [5] and 17.4 µM (active) in [15].

As to `CC(C)(c1cc(Br)c(O)c(Br)c1)c1cc(Br)c(O)c(Br)c1`, the Potency result in [9], in [19], in experiment [6] and in experiment [7] was “inactive” each time. Further, the Potency in experiment [1] was 54.8 µM (active) and 43.5 µM (active) and 46.3 µM (active); in [10], 23 µM (active); in experiment [2], 60.9 µM (active) and 57.9 µM (active).

Regarding `CCCCCCCCCC(=O)N(C)C`, the Potency entry in [9], in experiment [2], in experiment [3], in [11], in [4] and in experiment [5] was “inactive” in each case. For the same compound, the Potency entry in experiment [13], in [6], in [7], in [14] and in [15] was “inactive” each time.
